Compound activity (PubChem)
KB-V1 cytotox = kills drug-selected multidrug resistant KB-V1 cells. KB-V1 MDR cells viability, CellTiter-Glo, 72 h. Potency, µM (series often up to 46.1 µM), usual class: cytotoxic. actives 3.4% (n = 400,000). AID 1347076; further: nearly all actives have a fitted effect of over 60% in size
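KB-V1, DMEM (no phenol red) + 10% FBS; cpd pin-transferred, titration series; 72 h, 37 degrees C; CellTiter-Glo, luminescence. Data normalized, curve-fit.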
HT1080 IDH1KD tx = kills HT-1080 cells with IDH1 knockdown | actives 2% (n = 360,000) | Potency, µM (titrated, usually from 46.1 µM), hits mostly cytotoxic | HT-1080 IDH1 knockdown viability, ATP luminescence, 48 h
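CellTiter-Glo luminescence after 48 h compound exposure at 37 degrees C of IDH1-knockdown HT-1080 cells in 5% FBS RPMI. %Activity scaled between DMSO wells and cell-free media wells, with curves fitted and assigned curve classes.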
KB-3-1 cytotox = KB-3-1 parental cell cytotoxicity; AID 1347075; actives 1.4% (n = 400,000); KB-3-1 viability, CellTiter-Glo ATP luminescence, 72 h; Potency, µM (doses to about 46.1 µM), actives largely listed as cytotoxic; further: nearly all actives have a fitted effect of over 60% in size
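Parental KB-3-1 adenocarcinoma cells in phenol-red-free DMEM with 10% FBS were pin-treated with compounds at several concentrations, incubated 72 h at 37 °C, and viability read by CellTiter-Glo luminescence; concentration-effect curves were fitted after normalization.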
HT1080-NT tox = kills 2HG-producing HT-1080-NT fibrosarcoma cells | HT-1080-NT fibrosarcoma viability, CellTiter-Glo ATP luminescence, 48 h | actives 1.6% (n = 360,000) | Potency, µM (top dose mostly 46.1 µM), usual class: cytotoxic;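 further: NT is the 2HG producing partner of a matched IDH1 knockdown line; nearly all actives have a fitted effect of over 55% in size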
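Fibrosarcoma NT cells, 750 per well in 5% FBS RPMI, were exposed to compound for 48 hours. Viability: CellTiter-Glo luminescence.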
IL-1B inflam inh = inflammasome signaling inhibition, IL-1 beta readout; THP-1 LPS/ATP IL-1B secretion, AlphaLISA, 16 h; active compounds read low; activity change, % at 57.5 µM; actives 4.7% (n = 360,000); in the data active means activity change below about -50%; inconclusive means mostly about -30% to -49%
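THP-1 cells pretreated 1 hr with compounds (up to 57.5 uM final), then stimulated with LPS (250 ng/mL final) plus ATP (1.25 mM final); secreted IL-1B measured by AlphaLISA after 16 hr, decreased signal indicating inhibition.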
Numbers stand for hits; i = inactive; ? = inconclusive; nt = no result given; [ ] = dose if it differs, or a comment. In the library only some 8.8% were active in any assay of this set; here they are far more common. Unless noted, the call rests on the fitted dose curve; in most records, active means well fitted curve in the direction sought with a large enough effect; inconclusive means small, poorly fitted or top-dose-only effect, or another doubt; inactive means no such curve, though single readings can be large; an effect the other way counts as inactive or inconclusive.

SMILES | KB-V1 cytotox | HT1080 IDH1KD tx | KB-3-1 cytotox | HT1080-NT tox | IL-1B inflam inh
O=CNc1c(Cl)cc2c(c1Cl)Cc1cc([N+](=O)[O-])ccc1-2 | ? | i | ? | i | i
O=C(Nc1ccc(Cl)cc1)/C(=C/c1cccc(O)c1)c1nc2ccccc2s1 | ? | 4.1µM | 2.9µM | 4.6µM | -101
COC(=O)c1ccc(CSc2nc3ccc(C)cc3[nH]2)o1 | ? | i | i | i | i
CC1(C(=O)NCc2ccc(C(F)(F)F)cc2)CCN1C1Cc2ccccc2C1 (stereo not drawn) | i | ? | i | i | i
CCOC(=O)[C@]12CCCC=C1N(Cc1ccco1)C(=O)[C@H](CC(=O)NCCc1ccccc1OC)C2 | ? | i | i | i | i
CC(C)(C)OC(=O)NCCCCCNC(=O)c1[nH]cnc1C(=O)Nc1ccc(Cl)cc1 | i | ? | ? | ? | ?
CC(=O)c1ccc(NC(=O)N2C3CCC2CC(O)(c2cccnc2)C3)cc1 (stereo not drawn) | i | i | i | i | i
CCOc1ccc(NC(=O)c2ccc(F)cc2F)cc1 | i | i | i | i | i
COc1ccc(OC)c(CN2CCN(S(=O)(=O)c3ccccc3)CC2)c1 | i | i | i | i | i
O[C@@H]1CN(CC2CCCCC2)[C@@H](c2ccccc2)C[C@H]1n1cc(C2CC2)nn1 | ? | i | 21µM | i | i
Cc1ccc(-n2nc(C)c(C(=O)NCCCN3CCN(c4ccc(F)cc4)CC3)c2-n2cccc2)cc1 | 16µM | nt | 15µM | nt | nt
CC(C)(C)CC(C)(C)c1ccc(O)c(Cc2ccc(Cl)cc2Cl)c1 | ? | 18.4µM | ? | 3.66µM | -71.6
N#CC1=C(SCc2ccccc2)NC(=O)CC1c1cccc(O)c1 (stereo not drawn) | ? | i | i | i | -54.1
Cc1nnnn1/C(=C\c1ccccc1)C(=O)OCC(=O)Nc1ccc(Cl)cc1F | i | ? | i | ? | -111
CCn1c2ccccc2c2cc(NC(=O)N3CCCCC3)ccc21 | i | ? | i | i | ?
O=C(c1ccc([N+](=O)[O-])cc1)N1CCN(Cc2ccccc2)CC1 | i | i | i | i | i
CC(C)C(=O)N1CCN(c2ccc([N+](=O)[O-])c(NC(C)c3ccccc3)c2)CC1 (stereo not drawn) | i | i | i | ? | -64
CCn1c(SCc2c(F)cccc2Cl)nc(=O)c2c(C(=O)OC)cc(C3CC3)nc21 | i | nt | i | nt | nt
COc1ccc(C(CC(=O)Nc2ccc(C)cn2)N2Cc3ccccc3C2=O)cc1 (stereo not drawn) | ? | i | i | i | i
Cn1c(=O)oc2cc(S(=O)(=O)N3CCCC(C(=O)NC4CCCc5ccccc54)C3)ccc21 (stereo not drawn) | ? | i | 5.8µM | i | i
CCCC(C)NC(=O)c1sc2nc3n(c(=O)c2c1C)CCC3 (stereo not drawn) | ? | i | i | i | i
CC1(C(=O)NCc2ccccc2)CCC(=O)N1C1CCN(Cc2ccccc2)CC1 (stereo not drawn) | i | i | i | i | i
CCOC(=O)C1CCN(C(=O)CCCn2nc(CC)n3c(cc4occc43)c2=O)CC1 | i | i | i | i | i
CC1(C)Cc2c(sc3ncnc(NNC(=S)NCc4ccccc4)c23)CO1 | ? | 1.8µM | 5.2µM | ? | i
Cc1c(C(=O)N2CCCCC2C)sc2ncnc(N3CCc4ccccc4C3)c12 (stereo not drawn) | ? | i | i | i | -97
SMILES | KB-V1 cytotox | HT1080 IDH1KD tx | KB-3-1 cytotox | HT1080-NT tox | IL-1B inflam inh
Cc1ccccc1NC1=C(Cl)C(=O)OC1OC(=O)c1ccco1 (stereo not drawn) | i | 11.2µM | i | ? | ?
O=C(Nc1cccc(C(=O)OCc2cc(=O)n3ccsc3n2)c1)c1ccc(F)cc1 | ? | nt | i | nt | nt
CC1=C(C(=O)OC2CCCC2)C(c2cccc(Cl)c2Cl)CC(=O)N1 (stereo not drawn) | ? | nt | i | nt | nt
CC(C)c1ccc(NC(=O)Nc2nc(C(N)c3ccccc3Cl)cs2)cc1 (stereo not drawn) | ? | ? | i | ? | -77
Cc1ccc(C2=C(O)C(=O)C(c3ccc(C)cc3)=C(O)C2=O)cc1 | 15µM | i | ? | i | i
O=[N+]([O-])c1cc(S(=O)(=O)Nc2ccccc2)ccc1N1CCN(c2ccccc2)CC1 | ? | ? | i | ? | -64
Cc1ccc(C)c(CSc2nnc(-c3cccs3)n2Cc2ccco2)c1 | 18.4µM | ? | i | ? | i
O=C(O)c1cccc2c1C(=O)c1ccc(-c3ccc(Cl)c(C(F)(F)F)c3)cc1S2(=O)=O | i | i | i | i | -78
COc1ccc(C(C)(O)c2nc(-c3cccc(C(C)C)c3)cs2)cc1 (stereo not drawn) | ? | ? | ? | ? | i
CCN(C)c1ccc(/C=N\n2nnnc2N)cc1 | 2.6µM | 5.2µM | 5.2µM | ? | i
Cc1ccc(Nc2nc(C)nc3c2oc2ccccc23)cc1 | ? | i | i | i | nt
CC[C@@H]1CC=C[C@H]2[C@H]1C(=O)N(Cc1ccccc1)[C@H]2c1ccoc1 | ? | ? | 14.6µM | ? | -106.8
O=C(NC1CC1)c1nc2c(nnn2Cc2ccccc2Cl)c(=O)[nH]1 | i | i[9.24 µM] | i | i | i
O=S(=O)(c1ccc(Br)cc1)c1nc(-c2cccs2)oc1SCc1ccc(F)cc1 | i | nt | i | nt | nt
Oc1ccc(Nc2nc(Cl)nc(NCc3ccco3)n2)cc1 | i | i | i | i | -109.5
CCCCOC(=O)Nc1ccc(C(N)=O)cc1 | i | i | i | i | i
COCCNC(=O)C1CCCN(C(=O)c2cc(-c3ccccc3)cs2)CC1 (stereo not drawn) | i | i | i | i | i
CCN=C1S/C(=C\c2ccc(O)c(OCC)c2)C(=O)N1CC | 18.4µM | i | i | i | i
CCOC(=O)C1(CCCc2ccccc2)CCN(C(=O)c2n[nH]c(CC)c2C)CC1 | ? | i | i | i | ?
Cc1cccnc1NC(=O)c1ccc(OCC2CCCO2)cc1 (stereo not drawn) | i | i | i | i | i
O=C(COc1ccc(C(=O)c2ccc(F)cc2)cc1)NCc1ccc(F)cc1 | 9.2µM | ? | 4.1µM | ? | i
O=C(c1ccccc1-c1nc(-c2ccccc2)no1)N1CCOCC1 | 11.6µM | i | i | i | i
COc1ccc(S(=O)(=O)N2CCN(C/C=C/c3ccccc3)CC2)cc1F | i | i | i | i | -65
O=S(=O)(Nc1nc(SCc2ccc(Cl)cc2)n[nH]1)c1ccc(F)cc1 | i | ? | i | ? | -59
NS(=O)(=O)c1ccc(N/N=C/C=C/c2ccccc2[N+](=O)[O-])cc1 | i | i | ? | i | -54.3
CCCCOC(=O)Nc1ccc(N2CCCCC2)cc1 | ? | i | i | i | -57
CCCc1[nH]nc2c1C(c1cccc(OC(=O)c3ccco3)c1)C(C#N)=C(N)O2 (stereo not drawn) | i | ? | i | i | -62.2
